PLK1 PBD block – qHTS for Inhibitors of PLK1-PDB (polo-like kinase 1 - polo-box domain): Primary Screen. 360,000 compounds, 2.8% hits. Plk1 PBD binding of FITC phosphopeptide, fluorescence polarization. Serine/threonine-protein kinase PLK1 (Homo sapiens), P53350. AID 720504, 2013. Potency, µM, for inactives: max response, negative = inhibition, most hits filed as inhibitors; also: series mostly up to about 57 µM; nearly all actives have a fitted effect of over 65% in size
ALOX12 inh – Primary qHTS assay for inhibitors of human arachidonate 12S-lipoxygenase (ALOX12): Round 2; purified 12hLO, xylenol orange hydroperoxide absorbance; Potency, µM (titrated, usually from 108 µM), without a hit: at the top dose activity change, negative = inhibition, hits mostly inhibitors; 580,000 compounds, 1.1% hits
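Hydroperoxide product was detected by ferrous iron/xylenol orange as the 573 to 405 nm absorbance ratio. Arachidonic acid at 40 uM (final) was turned over for 30 min at room temperature by 150 nM human 12hLO, pH 7.0 Hepes buffer, after 15 min compound preincubation.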
KAT2A inh – qHTS Assay for Inhibitors of GCN5L2; AID 504327, 2011; Potency, µM (titrated, usually from 58.9 µM), for inactives: at the top dose activity change, negative = inhibition, most hits filed as inhibitors; 390,000 compounds, 0.21% hits; GCN5L2 HAT assay, ThioGlo1 CoA-SH fluorescence
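Free CoA generated was detected with ThioGlo1 (50uM) fluorescence at Ex340nm/Em540nm, read immediately and after 20 min at room temperature. Enzyme, 20 nM in HEPES pH 7.5 buffer, saw compounds 15 min before adding 75uM H3(1-25) peptide and 70uM acetyl-CoA.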
VDR inhibitor – Inhibitors of the vitamin D receptor (VDR): qHTS. Vitamin D3 receptor (Homo sapiens), P11473. VDR-SRC2-3 peptide fluorescence polarization, 2 h. Potency, µM, without a hit: max response, negative = inhibition, hits mostly inhibitors. 400,000 compounds, 0.93% hits. AID 504847, 2011
Target sequence (P11473 whole entry, looked up): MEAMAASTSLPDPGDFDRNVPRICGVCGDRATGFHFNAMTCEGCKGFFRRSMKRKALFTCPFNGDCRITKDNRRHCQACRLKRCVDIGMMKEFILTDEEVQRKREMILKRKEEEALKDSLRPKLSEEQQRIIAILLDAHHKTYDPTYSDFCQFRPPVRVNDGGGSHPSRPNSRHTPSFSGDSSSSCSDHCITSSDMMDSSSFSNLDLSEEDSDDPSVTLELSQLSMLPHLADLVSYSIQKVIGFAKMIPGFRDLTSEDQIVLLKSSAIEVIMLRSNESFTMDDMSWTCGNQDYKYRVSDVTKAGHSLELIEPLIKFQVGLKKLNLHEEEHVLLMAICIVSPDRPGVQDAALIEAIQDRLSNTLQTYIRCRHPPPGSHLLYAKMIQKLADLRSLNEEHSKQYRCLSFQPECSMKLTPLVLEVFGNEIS
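Fluorescence polarization assay measuring small-molecule disruption of VDR binding to the coregulator peptide SRC2-3. Compounds were pin-transferred (23 nl) into the reagent mix and incubated 2 h at room temperature before reading.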
Active calls of the source: *; u = inconclusive; x = not tested or not shown; [ ] = dose if it differs, or a comment. Only some compounds are listed: those with a hit (about 3% of all), similar ones and a draw of the others. Calls follow the shape of the dose curve; as a rule, active = well fitted curve in the direction sought with a large enough effect; inconclusive = small, poorly fitted or top-dose-only effect, or another doubt; inactive = no such curve, though single readings can be large; an effect the other way counts as inactive or inconclusive. % is scaled to controls: 0 for no effect and ±100 for the full control effect; potency is read from the fitted curve at half-maximal effect.

SMILES | PLK1 PBD block | ALOX12 inh | KAT2A inh | VDR inhibitor
CCOC(=O)c1sc(NC(=O)C2c3ccccc3Oc3ccccc32)c(C#N)c1C | x | u | 0% | 79µM*
COc1ccc(N2CSC3=C(C#N)C(c4cc(OC)ccc4OC)CC(=O)N3C2)c(OC)c1 (stereo unspecified) | 3.8µM* | x | u | 16µM*
Nc1nc(-c2ccc3c(c2)CCC(=O)N3)cs1 | -7% | -19% | -6% | -3%
Cc1cc(C)n2nc(CC(=O)NCc3ccc(F)cc3)nc2n1 | 27µM* | -5% | -1% | -26%
COc1cc2c(cc1OC)C(COc1ccccc1OC)N(C(C)=O)CC2 (stereo unspecified) | -3% | 1% | -3% | -19%
Cc1cccc(-n2c(O)c(C=Nc3cccc(O)c3)c3ccccc3c2=O)n1 | 15µM* | u | -12% | u
COC(=O)c1cccc(Cn2c(Cl)c(/C=N/Nc3ccccc3C)sc2=O)c1 | -4% | u | -13% | -24%
N#Cc1ccccc1COC(=O)C(c1ccccc1)c1ccccc1 | x | 1% | x | x
CCc1cccc(NC(=O)c2n[nH]c(=O)c3ccccc23)c1 | x | 4% | x | x
COc1ccc(C2(C(=O)N3CCCC(c4nc(-c5cccnc5)no4)CCNC(=O)CC3)CC2)cc1 (stereo unspecified) | x | 6% | x | x
COCc1ccc(CN2CCCC(CCC(=O)NCc3ccc(C)o3)C2)o1 (stereo unspecified) | 2% | -6% | -4% | 0%
Cc1oc(-c2cccs2)nc1CC(=O)Nc1ccccc1C(C)(C)C | x | -9% | x | x
CCCN1CCC(N(C)C(=O)Nc2ccc(F)cc2)CC1 | x | -36% | x | x
COc1ccc(CCNc2ncnc3c2cnn3-c2cccc(Cl)c2)cc1 | x | 40µM* | -5% | 11%
CC(=O)Oc1cccc(C(=O)Nc2ccc(-c3nc4ccccc4o3)cc2)c1 | x | -26% | x | x
N#C/C(=C/c1ccc(Sc2nc3ccccc3[nH]2)o1)c1cccc(F)c1 | -6% | u | -3% | 11%
N#CCCN1CCN(c2cc(C(=O)O)c3cc(NC(=O)c4ccccc4)ccc3n2)CC1 | x | 6.3µM* | x | x
COc1cccc(NC(=S)N/N=C2\CC3CCC2(C)C3(C)C)c1 (stereo unspecified) | 1% | 35µM* | -18% | 0%
COc1cc(C2CC(=O)N(c3ccc(C)c(Cl)c3)C3=C2C(=O)OC3)cc(OC)c1OC (stereo unspecified) | x | -11% | 0% | -23%
COc1ccc2[nH]c(S(=O)Cc3ncc(C)c(OC)c3C)nc2n1 (stereo unspecified) | x | x | u | 45µM*
COc1ccc(SCC(=O)c2ccc(O)cc2O)cc1 | x | 40µM* | x | x
Cc1cccc(N2C(S)=C(C#N)C(=O)NC2c2ccco2)c1 (stereo unspecified) | u | -34% | 1% | 28µM*
COc1cc(/C=N/n2cnn(Cc3ccccc3Cl)c2=S)cc(OC)c1OC | u | -22% | -14% | u
CCOC(=O)c1c(C)oc2c1c(C(c1cccnc1)N1CCCCC1)c(O)c1ccccc12 (stereo unspecified) | 12µM* | 4% | -9% | -17%
COc1cc(CCc2ccccc2)c(C(=O)O)c(O)c1CC=C(C)C | 27µM* | u | x | -10%
SMILES | PLK1 PBD block | ALOX12 inh | KAT2A inh | VDR inhibitor
CC(C)CC(=O)NCCc1ccsc1 | x | 15% | x | x
O=C(Nc1ccc(OC(F)(F)F)cc1)c1cc(-c2ccc[nH]2)n[nH]1 | x | 16µM* | x | x
C=C(C)Cn1c(=O)c2c(nc(-n3nc(C)c(C)c3C)n2CCC)n(C)c1=O | x | -14% | x | x
Cc1cccc(OCC(=O)Nc2ccc(-c3nc4ccc(C)cc4o3)cc2)c1 | x | -33% | x | x
Cc1cccc(-c2nc3ccccc3c(=O)n2NC(=S)N(C)C)c1 | 3µM* | u | -1% | 50µM*
CC(C)n1c(=S)[nH]c2ccccc21 | 25µM* | u | -8% | -8%
O=C(O)COc1ccccc1C1C2C(=O)N(c3ccc(F)cc3)C(=O)C2ON1c1ccccc1 (stereo unspecified) | 27µM* | -4% | -1% | 2%
O=C(O)C(c1c[nH]c2cc(Br)ccc12)N1CCN(Cc2ccc(Cl)cc2Cl)CC1 (stereo unspecified) | x | 40µM* | x | x
CCOc1ccc2nc(SCC(=O)NCc3ccc(OC)c(OC)c3)[nH]c2c1 | 27µM* | 10% | -3% | u
C=C1c2cccc(O)c2C(O)=C2C(=O)[C@]3(O)C(O)=C(C(N)=O)C(=O)C(N(C)C)C3C(O)C12 (stereo partly specified) | x | x | 10µM* | 35µM*
COc1cc(/C=C/C(=O)Nc2cc(C(F)(F)F)ccc2Cl)cc(OC)c1OC | 27µM* | 0% | -15% | -4%
CC1CCN(C(=O)CSc2n[nH]c(-c3cc(Br)ccc3O)n2)CC1 | x | 32µM* | x | x
CCOc1ccc(N2C(=O)CCC2(C)C(=O)NC2CCCC2)cc1 (stereo unspecified) | x | 1% | x | x
Cc1ccc(-c2noc(COc3ccc4c(C)cc(=O)oc4c3)n2)cc1 | x | 5% | x | x
C#CCOCCOCCOCCNc1nc(N2CCN(C(=O)C(Cc3ccc(O)cc3)n3cc(C(N)CC(C)C)nn3)CC2)nc(N2CCN(C(=O)C(Cc3cc4ccccc4[nH]3)n3cc(C(N)Cc4ccc(O)cc4)nn3)CC2)n1 (stereo unspecified) | x | x | 4% | x
CCN1C(=O)[C@H]2[C@H]3CN=C(SCC(=O)c4ccccc4)N3[C@@](C)(C(=O)OC)[C@H]2C1=O | u | u | -7% | 45µM*
CN(C)S(=O)(=O)c1cccc(NC(=O)COC(=O)COc2ccc(Br)cc2)c1 | 27µM* | 15% | -9% | -19%
CS(=O)(=O)Nc1cccc(-c2nc(Nc3ccc(F)cc3)c3ccccc3n2)c1 | x | u | -12% | 3%
COc1ccc(CCN(C)Cc2c(O)ccc3cc(Br)ccc23)cc1OC | u | 18µM* | -10% | 19%
Cc1ccccc1-c1cncnc1N(C)Cc1ccco1 | x | -15% | u | 40µM*
COc1nc2ccccc2nc1N1CCC(C(=O)Nc2cccc(C)c2)CC1 | x | 6% | x | x
COc1nccnc1NS(=O)(=O)c1ccc(NCc2ccccc2O)cc1 | -2% | -7% | 2% | u
COc1ccc(OC)c(-n2nnnc2SCC(=O)N2CCN(C(=O)c3ccco3)CC2)c1 | 17µM* | 2% | 16% | 71µM*
NS(=O)(=O)c1ccc(N/N=C/c2cccs2)c([N+](=O)[O-])c1 | x | -56% | x | x
CCCCCCCCC/C=N/NC(=S)NC1CCCCC1 | x | 28µM* | x | x
O=C(COC(=O)C1CC2C=CC1C2)Nc1c(Br)cc([N+](=O)[O-])cc1Br (stereo unspecified) | -13% | 22µM* | -1% | -11%
O=C(Oc1coc(CSc2ncccn2)cc1=O)c1cccc([N+](=O)[O-])c1 | u | u | -4% | -9%
Nc1ccccc1C(=O)Nc1ccccn1 | x | 0% | x | x
